Measurements: PubChem BioAssay (Tox21)
Results filed as inconclusive are left out. The source made the active and inactive calls. Unless noted, calls come from the whole dose curve; as a rule, active = well fitted curve in the direction sought with a large enough effect in the repeat runs; inconclusive = weak or mixed curves; inactive = no such curve, though single readings can be large; an effect the other way counts as inactive or inconclusive.

Experiments:
[1] = qHTS assay for small molecules that induce genotoxicity in human embryonic kidney cells expressing luciferase-tagged ATAD5 (AID 651632); settings: HEK293T ATAD5-luciferase induction, 16 h; series mostly up to 83.3 µM; note: nearly all actives have a fitted effect of over 15% in size
How it was run: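 HEK293T cells carrying a luciferase reporter tagged to ATAD5 were exposed to compound or DMSO vehicle for 16 hr at 37C, 5% CO2. Amplite was added, and after 30 min at room temperature luciferase activity was read as a marker of ATAD5 induction.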

[2] = qHTS assay for small molecule agonists of the p53 signaling pathway - cell viability (AID 651633; calls by dose curve;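 note: p53RE-bla HCT reporter cells with a stable beta-lactamase p53 reporter; nearly all actives have a fitted effect of over 30% in size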); settings: p53RE-bla HCT-116 viability, ATP luminescence, 16 h; series mostly up to 83.3 µM
How it was run: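 p53RE-bla cells were treated with compound for 16 hours at 37 C. Cytotoxicity was then measured as CellTiter-Glo luminescence after 30 min at room temperature.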

[3] = qHTS assay for small molecules that induce genotoxicity in human embryonic kidney cells expressing luciferase-tagged ATAD5 - cell viability (AID 651634; calls by dose curve; note: nearly all actives have a fitted effect of over 25% in size); settings: HEK293T ATAD5-luc cells viability, CellTiter-Fluor, 15.5 h; series mostly up to 83.3 µM
How it was run: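 HEK293T cells expressing luciferase-tagged ATAD5 were exposed to compound or DMSO for 15.5 hr at 37C, 5% CO2. Viability was then read as live-cell protease activity by CellTiter-Fluor fluorescence after 30 min at 37C.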

[4] = qHTS assay to test for compound auto fluorescence at 590 nm (red) in HepG2 cells (AID 720674); settings: HepG2 autofluorescence, red 540/590 nm, 1 h; series mostly up to 91.3 µM
How it was run: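 HepG2 cells, 2,000 per well in MEM with 10% FBS, attached overnight at 37 C, then got 23 nL compound or DMSO. After 1 hr at 37 C, 5% CO2, red fluorescence was read at 540/590 nm against Rose Bengal sodium as reference.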

[5] = qHTS assay to test for compound auto fluorescence at 535 nm (green) in HepG2 cells (AID 720675); settings: green autofluorescence 485/535 nm, 1 h; series mostly up to 91.3 µM
[6] = qHTS assay to test for compound auto fluorescence at 460 nm (blue) in HEK293 cells (AID 720678); settings: blue autofluorescence 405/460 nm; series mostly up to 91.3 µM
How it was run: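 Auto fluorescence in the blue band was quantified as triamterene equivalency. HEK293 cells were seeded at 2,000/well, dosed after a 4-5 hr attachment, and kept overnight at 37C before the 405/460 nm reading.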

[7] = qHTS assay to test for compound auto fluorescence at 590 nm (red) in HEK293 cells (AID 720679); settings: red autofluorescence 540/590 nm; series mostly up to 91.3 µM
How it was run: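 Autofluorescence equivalency to Rose Bengal sodium, 540/590nm, in HEK293 cells exposed overnight to 23 nL compound per well.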

[8] = qHTS assay to test for compound auto fluorescence at 535 nm (green) in HEK293 cells (AID 720680); settings: green autofluorescence 485/535 nm; series mostly up to 91.3 µM
[9] = qHTS assay to test for compound auto fluorescence at 460 nm (blue) in HEK293 cell free culture (AID 720681); settings: cell-free medium, autofluorescence 405/460 nm (blue); series mostly up to 91.3 µM
How it was run: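 Compounds were added to cell-free DMEM with 10% FBS and fluorescence read directly. The blue channel used 405 nm excitation and 460 nm emission, with triamterene as the reference fluorophore.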

[10] = qHTS assay to test for compound auto fluorescence at 535 nm (green) in HEK293 cell free culture (AID 720682); settings: cell-free medium, green autofluorescence 485/535 nm, stronger effect = higher value; series mostly up to 91.3 µM
How it was run: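 Green-channel intensity (Ex/Em 485/535 nm) was recorded from compound-treated wells containing only DMEM with 10% FBS. Fluorescein provided the equivalency standard.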

[11] = qHTS assay to test for compound auto fluorescence at 590 nm (red) in HEK293 cell free culture (AID 720683); settings: cell-free medium autofluorescence, Ex540/Em590 red; series mostly up to 91.3 µM
How it was run: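 Cell-free wells of DMEM with 10% FBS received compound, and intrinsic fluorescence was read at excitation/emission 540/590 nm. Values expressed as equivalence to Rose Bengal sodium.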

[12] = qHTS assay to test for compound auto fluorescence at 590 nm (red) in HepG2 cell free culture (AID 720684); settings: cell-free medium autofluorescence, red 540/590 nm; series mostly up to 91.3 µM
How it was run: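 Compound was pinned into wells holding MEM with 10% FBS and no cells, and red fluorescence was read at Ex/Em 540/590 nm. Signal is expressed as auto fluorescence equivalency relative to Rose Bengal sodium.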

[13] = qHTS assay to test for compound auto fluorescence at 460 nm (blue) in HepG2 cell free culture (AID 720685); settings: Cell-free culture medium, blue autofluorescence 405/460 nm; series mostly up to 91.3 µM
How it was run: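 Compound (23 nL) or DMSO pinned into cell-free MEM with 10% FBS; blue fluorescence read at 405/460 nm excitation/emission, expressed as auto-fluorescence equivalency to triamterene.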

[14] = qHTS assay to test for compound auto fluorescence at 535 nm (green) in HepG2 cell free culture (AID 720686); settings: Cell-free medium, green autofluorescence 485/535 nm; series mostly up to 91.3 µM
[15] = qHTS assay to test for compound auto fluorescence at 460 nm (blue) in HepG2 cells (AID 720687); settings: autofluorescence 405/460 nm, 1 h; series mostly up to 91.3 µM
How it was run: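 HepG2 cells in MEM with 10% FBS, attached overnight at 37 C, were exposed to compound or DMSO for 1 hr at 37 C, 5% CO2. Blue fluorescence was read at 405/460 nm, with triamterene as reference fluorophore.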

[16] = target: Glucocorticoid receptor (Homo sapiens) (UniProt P04150); experiment: qHTS assay to identify small molecule agonists of the glucocorticoid receptor (GR) signaling pathway (AID 720691; active = well fitted activation curve with a large enough effect in the signal ratio in the repeat runs, not every such curve was filed as active; the % refers to the signal ratio); settings: GR-bla HeLa, beta-lactamase reporter ratio, 18 h; series mostly up to 62.4 µM
How it was run: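 GR-bla HeLa cells (beta-lactamase reporter under glucocorticoid response element) were plated 4 h at 37 C/5% CO2, given compounds in DMSO, and incubated 18 h at 37 C. LiveBLAzer B/G FRET substrate was added for 2 h at room temperature, then fluorescence intensity read.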

[17] = target: Glucocorticoid receptor (Homo sapiens) (UniProt P04150); experiment: qHTS assay to identify small molecule antagonists of the glucocorticoid receptor (GR) signaling pathway (AID 720692; active = well fitted inhibition curve with a large enough effect in the signal ratio in the repeat runs, not every such curve was filed as active; the % refers to the signal ratio); settings: GR-bla HeLa, beta-lactamase FRET ratio, dexamethasone-stimulated, 18 h; series mostly up to 58.5 µM
How it was run: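 GR-bla HeLa cells (beta-lactamase reporter under glucocorticoid response element) were pre-plated 4 h at 37 C, treated with compounds plus 5 nM dexamethasone (final) for 18 h, then read by LiveBLAzer B/G FRET fluorescence after 2 h.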

[18] = qHTS assay for small molecule disruptors of the mitochondrial membrane potential - cell viability (AID 720634; calls by dose curve;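 note: human HepG2 liver cancer cells; nearly all actives have a fitted effect of over 20% in size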); settings: HepG2 viability, ATP luminescence (CellTiter-Glo), 1 h; series mostly up to 83.2 µM
How it was run: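 HepG2 cells seeded overnight at 37 C, then exposed to compound or DMSO for 1 hr at 37 C, 5% CO2. m-MPI dye added, then CellTiter-Glo for 30 min at room temperature; viability read as ATP luminescence.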

[19] = qHTS assay for small molecule disruptors of the mitochondrial membrane potential (AID 720635); settings: HepG2 mitochondrial membrane potential, Mito-MPS dye ratio; series mostly up to 83.2 µM; note: potency is the fitted concentration of half-maximal effect
How it was run: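 HepG2 cells exposed to compound 1 hr at 37C, then Mito-MPS dye 30 min. Ratio read of aggregate (540/590 nm) versus monomer (490/535 nm) fluorescence.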
% is set by controls: 0 for no effect and ±100 for the full control effect.

Glucocorticoid receptor (Homo sapiens), sequence (P04150 whole entry, looked up): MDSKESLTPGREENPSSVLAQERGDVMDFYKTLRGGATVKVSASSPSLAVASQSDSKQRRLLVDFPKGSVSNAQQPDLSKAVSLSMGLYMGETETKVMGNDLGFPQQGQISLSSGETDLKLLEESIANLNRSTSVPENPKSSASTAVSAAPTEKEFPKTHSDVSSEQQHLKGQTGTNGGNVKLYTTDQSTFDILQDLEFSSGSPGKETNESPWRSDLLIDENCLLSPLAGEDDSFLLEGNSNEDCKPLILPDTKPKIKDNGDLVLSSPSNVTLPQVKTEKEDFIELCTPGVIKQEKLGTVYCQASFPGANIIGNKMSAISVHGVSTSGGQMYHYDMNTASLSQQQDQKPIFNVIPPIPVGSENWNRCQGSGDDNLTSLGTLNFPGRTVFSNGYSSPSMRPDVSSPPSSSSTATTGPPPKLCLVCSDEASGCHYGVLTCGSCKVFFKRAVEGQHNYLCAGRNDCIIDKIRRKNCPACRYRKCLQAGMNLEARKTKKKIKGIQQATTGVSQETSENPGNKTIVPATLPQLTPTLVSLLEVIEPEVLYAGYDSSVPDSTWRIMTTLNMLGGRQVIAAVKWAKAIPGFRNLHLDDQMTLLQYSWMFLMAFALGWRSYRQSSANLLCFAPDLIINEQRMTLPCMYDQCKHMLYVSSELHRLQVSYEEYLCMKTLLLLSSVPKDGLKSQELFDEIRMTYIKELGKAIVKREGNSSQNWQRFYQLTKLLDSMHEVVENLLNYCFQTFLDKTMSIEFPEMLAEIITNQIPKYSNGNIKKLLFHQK

CC[C@H](C)C(=O)O[C@H]1C[C@H](O)C=C2C=C[C@H](C)[C@H](CC[C@@H](O)C[C@@H](O)CC(=O)O)[C@H]21
inactive: Potency [1] | outcome [2] | Potency [3] | outcome [4] | outcome [5] | outcome [6] | outcome [7] | outcome [8] | outcome [9] | outcome [10] | outcome [11] | outcome [12] | outcome [13] | outcome [14] | outcome [15] | Potency [16] | outcome [17]

CCN(C)C(=O)Oc1cccc([C@H](C)N(C)C)c1
inactive: Potency [1] | outcome [2] | Potency [3] | outcome [4] | outcome [5] | outcome [6] | outcome [7] | outcome [8] | outcome [9] | outcome [10] | outcome [11] | outcome [12] | outcome [13] | outcome [14] | Potency [16]

CCCOC(OCCC)OCCC
inactive: Potency [1] | Potency [3] | outcome [18] | outcome [4] | outcome [5] | outcome [6] | outcome [7] | outcome [8] | outcome [9] | outcome [11] | outcome [12] | outcome [13] | outcome [15] | Potency [16] | outcome [17]

COc1cc2c(cc1OC)[C@@H]1CC(=O)[C@@H](CC(C)C)CN1CC2
inactive: Potency [1] | Potency [3] | outcome [4] | outcome [5] | outcome [6] | outcome [7] | outcome [8] | outcome [9] | outcome [10] | outcome [11] | outcome [12] | outcome [13] | outcome [14] | outcome [15]

O=C1c2cccc3c2[C@H](CCC3)CN1[C@@H]1CN2CCC1CC2
inactive: Potency [1] | outcome [2] | outcome [18] | Potency [19] | outcome [4] | outcome [6] | outcome [7] | outcome [8] | outcome [9] | outcome [10] | outcome [11] | outcome [12] | outcome [13] | outcome [15] | Potency [16] | outcome [17]

O=S(=O)(O)c1ccc2cc(O)c(S(=O)(=O)O)cc2c1
inactive: Potency [1] | outcome [2] | Potency [3] | outcome [18] | outcome [4] | outcome [5] | outcome [7] | outcome [8] | outcome [10] | outcome [12] | outcome [14] | outcome [15] | Potency [16] | outcome [17]

CCC(CC)CO
inactive: Potency [1] | outcome [2] | Potency [3] | Potency [19] | outcome [4] | outcome [5] | outcome [6] | outcome [7] | outcome [8] | outcome [9] | outcome [10] | outcome [11] | outcome [12] | outcome [13] | outcome [14] | outcome [15]

CC(C)CCCCOC(=O)c1ccccc1C(=O)OCCCCC(C)C
inactive: Potency [1] | outcome [2] | Potency [3] | Potency [19] | outcome [4] | outcome [5] | outcome [6] | outcome [7] | outcome [8] | outcome [9] | outcome [10] | outcome [11] | outcome [12] | outcome [13] | outcome [14] | Potency [16]

CC(C)c1ccc2cc(C(C)C)ccc2c1
inactive: Potency [1] | Potency [3] | outcome [18] | outcome [4] | outcome [5] | outcome [6] | outcome [7] | outcome [8] | outcome [9] | outcome [10] | outcome [11] | outcome [12] | outcome [13] | outcome [15] | Potency [16] | outcome [17]

CCN(CC)CC(=O)Nc1c(C)cccc1C
inactive: outcome [2] | Potency [3] | outcome [18] | Potency [19] | outcome [4] | outcome [5] | outcome [6] | outcome [7] | outcome [8] | outcome [9] | outcome [11] | outcome [12] | outcome [13] | outcome [14] | outcome [15] | Potency [16]

COc1ccc2c(c1)C(=O)N(CCc1ccc(S(=O)(=O)NC(=O)NC3CCCCC3)cc1)C(=O)C2(C)C
inactive: Potency [1] | outcome [2] | Potency [3] | fluorescence, relative to Rose Bengal [4] 0.0268% [at 18.6 µM] | fluorescence, % of triamterene [6] 0.056% [at 18.6 µM] | fluorescence, % of fluorescent control [7] -0.014% [at 18.6 µM] | fluorescence, % of fluorescein [8] 0.0317% [at 18.6 µM] | fluorescence, % of fluorescent control [9] 0.0227% [at 18.6 µM] | fluorescence, % of fluorescent control [11] -0.0169% [at 18.6 µM] | fluorescence, % of Rose Bengal [12] -0.0384% [at 18.6 µM] | fluorescence, % of fluorescent control [13] -0.0823% [at 18.6 µM] | fluorescence, % of fluorescein control [14] -0.167% [at 18.6 µM] | fluorescence, % of fluorescent control [15] -0.0057% [at 18.6 µM] | Potency [16]

CC(C)(C)OC(=O)c1ccc(O)cc1
active: Potency [19] 21.7 µM
inactive: Potency [1] | outcome [2] | Potency [3] | outcome [4] | outcome [5] | outcome [6] | outcome [7] | outcome [8] | outcome [9] | outcome [10] | outcome [11] | outcome [12] | outcome [13] | outcome [14] | outcome [15] | Potency [16]

N[C@@H](CCC(=O)N[C@@H](CS)C(=O)NCC(=O)O)C(=O)O
inactive: outcome [2] | Potency [3] | outcome [18] | Potency [19] | outcome [4] | outcome [5] | outcome [6] | outcome [7] | outcome [8] | outcome [9] | outcome [10] | outcome [11] | outcome [12] | outcome [13] | outcome [14] | outcome [15]

CC1=C(C(=O)O)N2C(=O)[C@@H](NC(=O)[C@H](N)c3ccc(O)cc3)[C@H]2SC1
inactive: Potency [1] | outcome [2] | Potency [3] | Potency [19] | fluorescence, relative to Rose Bengal [4] 0.188% [at 18.6 µM] | fluorescence, % of fluorescein control [5] -0.0034% [at 18.6 µM] | fluorescence, % of triamterene [6] 0.187% [at 18.6 µM] | fluorescence, % of fluorescent control [7] -0.165% [at 18.6 µM] | fluorescence, % of fluorescein [8] 0.159% [at 18.6 µM] | fluorescence, % of fluorescent control [9] 0.558% [at 18.6 µM] | activity change [10] 0.0539% [at 18.6 µM] | fluorescence, % of fluorescent control [11] -0.034% [at 18.6 µM] | fluorescence, % of Rose Bengal [12] -0.146% [at 18.6 µM] | fluorescence, % of fluorescent control [13] 0.197% [at 18.6 µM] | fluorescence, % of fluorescein control [14] 0.179% [at 18.6 µM] | fluorescence, % of fluorescent control [15] 0.189% [at 18.6 µM] | Potency [16]
